# In PubChem BioAssay (EPA / NIEHS):
# “And” between values parts separate entries of the source, which are not always exact repeats. Equal entries are not always repeated. Inconclusive results are not listed. The source made the active and inactive calls. Rule for the calls: active = hit-call score of the fitted dose curve at least 0.9, where 1 is the maximum; inconclusive = response in the unintended direction; inactive = score below 0.9.
# Assays:
# [1] = ACEA_ER_AUC_viability: ACEA Biosciences xCELLigence Real-Time Cell Analysis on Estrogen Receptor Agonism for Viability (AID 2283782);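 note: continuous compound exposure with impedance area under curve over 80 h; hit means loss of impedance signal meaning reduced cell growth or viability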
# Summary of the method: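 T-47D; phenol red-free RPMI1640 + 10% CS-FBS; 8 conc., 1:4 serial, max 100 uM final, ≤0.5% DMSO; n = 2; continuous exposure; impedance monitored to 80 h post-dose; AUC vs DMSO.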
# AR (gene 367) = AR (gene 367) (UniProt P10275); assay: ACEA_AR_agonist_80hr: ACEA Biosciences xCELLigence Real-Time Cell Analysis on Androgen Receptor Agonism for Proliferation (AID 2283783);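 note: hits increase impedance growth signal above DMSO baseline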
# Summary of the method: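 Androgen-driven proliferation in 22Rv1 cells is tracked as electrical impedance, taken 80 h after continuous exposure to compound (eight concentrations, 1:4 steps, maximum 100 uM final). Activity is fitted in the positive direction with DMSO as baseline.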
# [2] = STM_H9_NormalizedViability: Cytotoxicity Assessment at 120 hours in the Stemina devTOX quickPredict H9 human embryonic stem cell (hESC)-based Assay (AID 2283784)
# Summary of the method: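 Pluripotent H9 hESCs were exposed, with chemical and media replaced every 24 h. Viability was read by CellTiter-Fluor fluorescence, background-corrected and normalized to the 0.1% DMSO neutral control per plate. Loss of signal was fitted.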
# [3] = molecular target: GAL4 Transcription Factor (Internal Marker), GAL4 (gene 855828) (UniProt P04386); assay: ATG_GAL4_XSP1: Attagene TRANS-FACTORIAL Multi-Species (XSP1) HepG2 Assay for GAL4 Transcription Factor (Internal Marker) (AID 2283789)
# Description: ATG_XSP1_multi-species_TRANS is a cell-based, multiplexed assay created by modifying the existing Attagene TRANS-FACTORIAL system to include a panel of nuclear receptors from some or all the following species: human (Homo sapiens), mouse (Mus musculus), frog (Xenopus laevis), zebrafish (Danio rerio), chicken (Gallus gallus), and turtle (Chrysemys picta). The ECOTOX-FACTORIAL format uses HepG2, a human liver cell line, with measurements taken at 24 hours after chemical dosing in a 24-well plate. Xsp1 included 3 nM 6-alpha-fluorotestosterone to partially stimulate the androgen receptor.ATG_GAL4_XSP1 is one of 29 assay components measured or calculated from the ATG_XSP1_multi-species_TRANS assay. It is designed to make measurements of mRNA induction, a form of inducible reporter, as detected with fluorescence intensity signals by Reverse transcription polymerase chain reaction (RT-PCR) and Capillary electrophoresis technology.This assay endpoint, ATG_GAL4_XSP1, was analyzed in the positive analysis fitting direction relative to DMSO as the negative control and baseline of activity. […] Furthermore, this assay endpoint can be referred to as a secondary readout, because this assay has produced multiple assay endpoints where this one serves a background control function. […]
# [4] = ATG_M_06_XSP1: Attagene TRANS-FACTORIAL Multi-Species (XSP1) HepG2 Assay for M06 Transcription Factor (Internal Marker) (AID 2283790)
# Summary of the method: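 Transfected HepG2 multi-reporter system treated 24 h in the presence of 3 nM 6-alpha-fluorotestosterone. The M06 internal marker transcript was quantified by RT-PCR with capillary electrophoresis as a background control, and gain of signal was scored versus DMSO.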
# [5] = ATG_M_61_XSP1: Attagene TRANS-FACTORIAL Multi-Species (XSP1) HepG2 Assay for M61 Transcription Factor (Internal Marker) (AID 2283797)
# Summary of the method: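 HepG2 cells transiently transfected with multiplexed GAL4-driven reporter units, dosed 24 h with 3 nM 6-alpha-fluorotestosterone present. Reporter mRNA quantified by RT-PCR, 6-FAM labelling, HpaI digestion and capillary electrophoresis; internal-marker background control, gain of signal versus DMSO.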
# AR (gene 367), sequence (P10275 whole entry, looked up): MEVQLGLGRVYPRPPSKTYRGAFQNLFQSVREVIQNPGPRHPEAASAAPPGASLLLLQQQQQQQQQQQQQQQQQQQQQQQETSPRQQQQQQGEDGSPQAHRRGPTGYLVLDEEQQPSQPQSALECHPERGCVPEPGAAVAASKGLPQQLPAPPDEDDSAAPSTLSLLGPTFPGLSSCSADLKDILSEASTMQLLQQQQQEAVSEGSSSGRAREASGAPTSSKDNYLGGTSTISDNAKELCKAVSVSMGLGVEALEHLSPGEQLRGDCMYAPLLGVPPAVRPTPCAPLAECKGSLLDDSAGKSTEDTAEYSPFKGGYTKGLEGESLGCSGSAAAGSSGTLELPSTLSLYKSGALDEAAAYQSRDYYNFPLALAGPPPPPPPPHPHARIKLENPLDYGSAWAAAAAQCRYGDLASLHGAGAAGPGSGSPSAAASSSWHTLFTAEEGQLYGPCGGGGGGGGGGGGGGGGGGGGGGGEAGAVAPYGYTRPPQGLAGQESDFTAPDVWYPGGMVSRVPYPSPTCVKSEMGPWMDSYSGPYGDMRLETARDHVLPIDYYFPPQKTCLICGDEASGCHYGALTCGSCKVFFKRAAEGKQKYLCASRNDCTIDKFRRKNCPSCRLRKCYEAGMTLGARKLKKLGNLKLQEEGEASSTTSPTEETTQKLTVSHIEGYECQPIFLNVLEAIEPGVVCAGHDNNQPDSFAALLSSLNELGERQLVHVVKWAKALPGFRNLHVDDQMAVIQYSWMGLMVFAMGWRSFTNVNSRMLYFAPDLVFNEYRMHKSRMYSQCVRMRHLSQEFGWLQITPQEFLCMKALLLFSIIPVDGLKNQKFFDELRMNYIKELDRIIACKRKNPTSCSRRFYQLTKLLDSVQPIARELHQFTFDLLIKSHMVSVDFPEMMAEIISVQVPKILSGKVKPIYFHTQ
# GAL4 Transcription Factor (Internal Marker), GAL4 (gene 855828), sequence (P04386 whole entry, looked up, the tested form may be a part): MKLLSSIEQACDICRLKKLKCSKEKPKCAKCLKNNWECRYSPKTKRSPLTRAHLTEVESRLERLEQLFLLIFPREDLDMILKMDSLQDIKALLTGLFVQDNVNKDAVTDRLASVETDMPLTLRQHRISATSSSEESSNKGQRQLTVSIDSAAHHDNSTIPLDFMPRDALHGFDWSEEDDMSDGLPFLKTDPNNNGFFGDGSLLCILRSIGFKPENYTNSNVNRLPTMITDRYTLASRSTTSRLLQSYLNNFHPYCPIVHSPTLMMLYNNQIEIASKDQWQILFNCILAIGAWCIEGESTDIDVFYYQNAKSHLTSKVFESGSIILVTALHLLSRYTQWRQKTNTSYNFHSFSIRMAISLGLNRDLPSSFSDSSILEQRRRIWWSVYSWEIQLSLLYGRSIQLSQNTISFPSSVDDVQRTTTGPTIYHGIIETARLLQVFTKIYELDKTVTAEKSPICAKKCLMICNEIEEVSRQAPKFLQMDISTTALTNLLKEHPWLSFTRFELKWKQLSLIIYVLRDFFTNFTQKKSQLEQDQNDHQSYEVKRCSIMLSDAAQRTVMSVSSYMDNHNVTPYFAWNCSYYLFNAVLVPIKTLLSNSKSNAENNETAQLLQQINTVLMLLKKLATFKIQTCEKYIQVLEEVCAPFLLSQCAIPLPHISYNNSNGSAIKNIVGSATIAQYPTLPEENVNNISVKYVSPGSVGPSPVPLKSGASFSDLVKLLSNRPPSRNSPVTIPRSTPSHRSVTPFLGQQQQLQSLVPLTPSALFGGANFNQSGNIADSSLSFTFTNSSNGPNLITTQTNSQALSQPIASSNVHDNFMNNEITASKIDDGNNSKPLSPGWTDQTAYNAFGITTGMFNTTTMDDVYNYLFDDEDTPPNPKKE
structure (smiles),measurement,setting,value
CCC(C)N(C)C(=O)c1cc2ccccc2c(-c2ccccc2Cl)n1 (stereo unspecified),outcome,[1],inactive
same,outcome,AR (gene 367),inactive
same,outcome,[2],inactive
CC1=C(C)S(=O)(=O)CCS1(=O)=O,outcome,[1],inactive
same,outcome,AR (gene 367),inactive
CCc1nc(N)nc(N)c1-c1ccc(Cl)cc1,AC50,[2],33.9 µM (active)
O=C1OC(c2ccc(O)cc2)(c2ccc(O)cc2)c2ccccc21,AC50,[1],92 µM (active)
same,outcome,AR (gene 367),inactive
same,outcome,[2],inactive
CCN(CC)CCOc1ccc(C(=C(Cl)c2ccccc2)c2ccccc2)cc1,AC50,[1],6.6 µM (active) and 7.32 µM (active) and 11.2 µM (active)
same,AC50,[2],8.7 µM (active)
same,outcome,[3],inactive
same,outcome,[4],inactive
same,outcome,[5],inactive
Nc1nc(=S)c2[nH]cnc2[nH]1,AC50,[1],0.237 µM (active)
same,outcome,AR (gene 367),inactive
same,AC50,[2],3.32 µM (active)
C#CC(O)C(CC)CCCC (stereo unspecified),outcome,AR (gene 367),inactive
O=C(O)c1cccnc1,outcome,[1],inactive
same,outcome,[2],inactive
CC(COCC(C)OC(=O)c1ccccc1)OC(=O)c1ccccc1 (stereo unspecified),outcome,[2],inactive
CN(C)CCCN(C)CCCN(C)C,outcome,[1],inactive
O=C1c2c(O)cccc2Cc2cccc(O)c21,outcome,[1],inactive
C/C=C/C=C/C(=O)O,outcome,[1],inactive
OCC(CO)n1cnc(-c2ccc(F)cc2)c1-c1ccnc(Oc2ccccc2)n1,outcome,[1],inactive
CCCCCCCCCC[N+](C)(C)[O-],outcome,[2],inactive
O=C(O)CN(CC(=O)O)CC(=O)O,outcome,[1],inactive
CCCCCCCCCCCCCCCCO,outcome,[1],inactive
same,outcome,[2],inactive
CN(C)CCCN1c2ccccc2Sc2ccc(Cl)cc21,AC50,[1],13.1 µM (active)
same,AC50,[2],3.22 µM (active)
